Test results: PubChem BioAssay (NCATS)
Values joined by “and” are separate entries in the source; they are usually repeats but may differ in a detail not shown here. Equal values may be shown once. Results filed as inconclusive are left out. Active and inactive are the calls of the source. Unless noted, calls follow the shape of the dose curve; as a rule, active = well fitted curve in the direction sought with a large enough effect; inconclusive = small, poorly fitted or top-dose-only effect, or another doubt; inactive = no such curve, though single readings can be large; an effect the other way counts as inactive or inconclusive.

Assays:
[1] = molecular target: Luciferin 4-monooxygenase (Photinus pyralis) (UniProt P08659); experiment: Biochemical firefly luciferase enzyme assay for NPC (AID 624030); also: nearly all actives have a fitted effect of over 70% in size; also: potency is read from the fitted curve at half-maximal effect; settings: purified P. pyralis luciferase, luminescence, 5 min; series mostly up to 58.6 µM
Method in brief: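 Purified P. pyralis luciferase at 10 nM in 50 mM Tris Acetate (final), luminescence read within 5 minutes of enzyme addition to compounds. Activity normalised to PTC124 versus DMSO; concentration-response curves classed by r2, magnitude and activity.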

[2] = S16 Schwann cell viability assay (CellTiter-Glo assay) (AID 624031); settings: S16 rat Schwann cells viability, 24 h; series mostly up to 57.5 µM;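 also: cellular ATP luminescence as a viability measure; plate controls were DMSO-treated cells for no effect and cell-free wells for full effect; nearly all actives have a fitted effect of over 70% in size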
Method in brief: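 Luminescent ATP read-out (CellTiter-Glo) after 24 h compound exposure of native S16 rat Schwann cells at 37 °C. Signals were normalized between cell-free wells and DMSO-treated cells, set as 0% activity.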

[3] = S16 Schwann cell PMP22 intronic element firefly luciferase assay (AID 624032); settings: S16 rat Schwann cells, PMP22 element FLuc, 24 h; series mostly up to 57.5 µM; also: nearly all actives have a fitted effect of over 30% in size; also: potency is read from the fitted curve at half-maximal effect
Method in brief: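 Rat S16 Schwann cells stably carrying firefly luciferase driven by a PMP22 intronic element, in 10% FBS, treated 24 h at 37 C. ONE-Glo luminescence normalized to PTC124 control and DMSO (0%); curves classed by r2, magnitude and activity.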

[4] = S16 Schwann cell PMP22 intronic element beta-lactamase assay (AID 624044; calls by dose curve;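 also: 0% = DMSO and -100% = potassium clavulanate positive control; nearly all actives have a fitted effect of over 15% in size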); settings: S16 rat Schwann cells, PMP22 element beta-lactamase FRET, 24 h; ratio activity, negative = inhibition: at 38.3 µM (top of the series) unless noted
Method in brief: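 Rat S16 Schwann cells with beta-Lac driven by a PMP22 intronic element, compound-treated 24 h at 37 °C. LiveBLAzer FRET B/G read: 460 nm normalized to potassium clavulanate vs DMSO; 535 nm FRET as viability; concentration-effect curves classified.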

Chain of Luciferin 4-monooxygenase (Photinus pyralis) (P08659 whole entry, looked up): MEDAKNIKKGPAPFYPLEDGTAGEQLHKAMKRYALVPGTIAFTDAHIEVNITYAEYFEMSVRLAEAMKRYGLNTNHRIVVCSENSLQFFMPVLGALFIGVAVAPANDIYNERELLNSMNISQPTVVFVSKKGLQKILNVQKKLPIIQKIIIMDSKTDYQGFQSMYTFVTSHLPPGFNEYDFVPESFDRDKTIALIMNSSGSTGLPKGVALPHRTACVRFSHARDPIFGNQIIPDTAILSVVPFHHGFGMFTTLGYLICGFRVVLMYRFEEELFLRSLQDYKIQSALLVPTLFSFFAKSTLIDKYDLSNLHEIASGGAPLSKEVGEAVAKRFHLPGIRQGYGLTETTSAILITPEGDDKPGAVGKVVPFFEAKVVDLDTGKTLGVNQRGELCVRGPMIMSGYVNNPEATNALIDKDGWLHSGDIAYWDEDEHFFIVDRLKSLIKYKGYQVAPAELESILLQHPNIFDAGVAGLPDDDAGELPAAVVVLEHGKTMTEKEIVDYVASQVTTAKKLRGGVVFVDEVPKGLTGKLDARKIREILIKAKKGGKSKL

CCOC(=S)SSC(=S)OCC
inactive: Potency [1] | Potency [2] | Potency [3]

CCCc1ccc(C(=O)O)cc1
inactive: Potency [1] | Potency [2] | Potency [3]

Cc1cc(-c2ccc(N=Nc3ccc4c(S(=O)(=O)O)cc(S(=O)(=O)O)c(N)c4c3O)c(C)c2)ccc1N=Nc1ccc2c(S(=O)(=O)O)cc(S(=O)(=O)O)c(N)c2c1O
active: Potency [1] 28.7 µM and 14.4 µM | Potency [3] 8.09 µM
inactive: Potency [2]

Cc1ccc(C(C)(C)c2ccc(C)cc2)cc1
inactive: Potency [1] | Potency [2] | Potency [3]

O=C(O)c1ccc(OCCn2ccnc2)cc1
inactive: Potency [1] | Potency [2] | Potency [3]

Cc1cc(C(=O)NCCc2ccc(S(=O)(=O)NC(=O)NN3CCCCCC3)cc2)no1
inactive: Potency [1] | Potency [2] | Potency [3]

C[Se]CC[C@H](N)C(=O)O
inactive: Potency [1] | Potency [2] | Potency [3]

CCCCC(CC)COS(=O)(=O)O (stereo unspecified)
inactive: Potency [1] | Potency [2] | Potency [3]

Cc1ncc(COP(=O)(O)O)c(CN)c1O
inactive: Potency [1] | Potency [2] | Potency [3] | ratio activity, negative = inhibition [4] -0.583%

O=P(O)(O)OC[C@H](O)CO
inactive: Potency [1] | Potency [2] | Potency [3] | ratio activity, negative = inhibition [4] 2.95%

Cc1cc(=O)c(C(=O)N[C@@H](C(=O)N[C@@H]2C(=O)N3C(C(=O)O)=C(CSc4nnnn4C)CS[C@H]23)c2ccc(O)cc2)c[nH]1
inactive: Potency [1] | Potency [2] | Potency [3] | ratio activity, negative = inhibition [4] 0.254%

Cc1c(C)c2c(c(C)c1OC(=O)CCC(=O)O)CC[C@@](C)(CCC[C@H](C)CCC[C@H](C)CCCC(C)C)O2
inactive: Potency [1] | Potency [2] | Potency [3] | ratio activity, negative = inhibition [4] -15.1%

CC/C(=C(/CC)c1ccc(OP(=O)(O)O)cc1)c1ccc(OP(=O)(O)O)cc1
inactive: Potency [1] | Potency [2] | Potency [3] | ratio activity, negative = inhibition [4] 2.34%

CO/N=C(\C(=O)N[C@@H]1C(=O)N2C(C(=O)[O-])=C(C[n+]3cccc4c3CCC4)CS[C@H]12)c1csc(N)n1
inactive: Potency [1] | Potency [2] | Potency [3]

O=C(O)/C=C/c1ccccc1
inactive: Potency [1] | Potency [2] | Potency [3] | ratio activity, negative = inhibition [4] -0.672%

O=C1CCC(c2ccccc2)(C2CCN(Cc3ccccc3)CC2)C(=O)N1 (stereo unspecified)
inactive: Potency [1] | Potency [2] | Potency [3] | ratio activity, negative = inhibition [4] 1.84%

CCCC(=O)O
inactive: Potency [1] | Potency [2] | Potency [3]

CC(=O)Nc1c(I)c(C(=O)O)c(I)c(N(C)C(C)=O)c1I
inactive: Potency [1] | Potency [2] | Potency [3] | ratio activity, negative = inhibition [4] 11.6%

NC(=O)C1c2ccccc2CCc2ccccc21
inactive: Potency [1] | Potency [2] | Potency [3] | ratio activity, negative = inhibition [4] -1.01%

O=C(O)COc1ccc(CCNS(=O)(=O)c2ccccc2)s1
inactive: Potency [1] | Potency [2] | Potency [3] | ratio activity, negative = inhibition [4] -0.95%

OCC1(CO)COC(C(Cl)(Cl)Cl)OC1
inactive: Potency [1] | Potency [2] | Potency [3]

O=C(O)CCC/C=C\C[C@@H]1[C@@H](/C=C/[C@@H](O)COc2cccc(C(F)(F)F)c2)[C@H](O)C[C@@H]1O
inactive: Potency [1] | Potency [2] | Potency [3] | ratio activity, negative = inhibition [4] 4.13%

CNC(=O)[C@H](Cc1c[nH]c2ccccc12)NC(=O)[C@@H](CC(=O)NO)CC(C)C
inactive: Potency [1] | Potency [2] | Potency [3]

C[C@H]1O[C@@H](O[C@H]2[C@@H](O)C[C@H](O[C@H]3[C@@H](O)C[C@H](O[C@H]4CC[C@@]5(C)[C@H](CC[C@@H]6[C@@H]5C[C@@H](O)[C@]5(C)[C@@H](C7=CC(=O)OC7)CC[C@]65O)C4)O[C@@H]3C)O[C@@H]2C)C[C@H](O)[C@@H]1O
inactive: Potency [1] | Potency [2] | Potency [3]

COc1ccc2nc(NC(=O)Nc3ccccc3)sc2c1
active: Potency [1] 721 nM
inactive: Potency [2] | Potency [3] | ratio activity, negative = inhibition [4] -14.6%

Cc1ccc(S(=O)(=O)O)cc1C
inactive: Potency [1] | Potency [2] | Potency [3]

CC1CCCCN1CCCOC(=O)c1ccccc1 (stereo unspecified)
inactive: Potency [1] | Potency [2] | Potency [3]

CCN(CC)CCOC(=O)c1cccnc1
inactive: Potency [1] | Potency [2] | Potency [3] | ratio activity, negative = inhibition [4] 2.66%

CC(C)(C)CC(C)(C)c1cc(Cc2cc(C(C)(C)CC(C)(C)C)cc(-n3nc4ccccc4n3)c2O)c(O)c(-n2nc3ccccc3n2)c1
inactive: Potency [1] | Potency [2] | Potency [3]

CCCOc1cc(N)ccc1C(=O)OCCN(CC)CC
inactive: Potency [1] | Potency [2] | Potency [3] | ratio activity, negative = inhibition [4] 1.14% [at 17.1 µM]

CC(C)c1ncc([N+](=O)[O-])n1C
inactive: Potency [1] | Potency [2] | Potency [3]

CC(C)=CCC/C(C)=C/CC/C(C)=C/CC/C=C(\C)CC/C=C(\C)CCC=C(C)C
inactive: Potency [1] | Potency [2] | Potency [3]

CCOc1ccc(S(=O)(=O)O)c2cccnc12
inactive: Potency [1] | Potency [2] | Potency [3]

O=C1[O][Bi][O]c2ccccc21
inactive: Potency [1] | Potency [2] | Potency [3] | ratio activity, negative = inhibition [4] 0.885%

Cc1ccccn1
inactive: Potency [1] | Potency [2] | Potency [3] | ratio activity, negative = inhibition [4] -0.827%
